FLuc counter: inhibits or activates purified firefly luciferase, miR-21 counter-screen. P08659. purified FLuc, Km substrates, luminescence inhibition. Potency, µM (series often up to 57.5 µM), for the others: at the highest dose activity change, negative = inhibition, actives largely listed as inhibitors. 6.9% of 360,000 active. AID 588342;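 also: plate controls were vehicle for no effect and reference inhibitor for full effect; nearly all actives have a fitted effect of over 55% in size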
Target sequence (P08659 whole entry, looked up): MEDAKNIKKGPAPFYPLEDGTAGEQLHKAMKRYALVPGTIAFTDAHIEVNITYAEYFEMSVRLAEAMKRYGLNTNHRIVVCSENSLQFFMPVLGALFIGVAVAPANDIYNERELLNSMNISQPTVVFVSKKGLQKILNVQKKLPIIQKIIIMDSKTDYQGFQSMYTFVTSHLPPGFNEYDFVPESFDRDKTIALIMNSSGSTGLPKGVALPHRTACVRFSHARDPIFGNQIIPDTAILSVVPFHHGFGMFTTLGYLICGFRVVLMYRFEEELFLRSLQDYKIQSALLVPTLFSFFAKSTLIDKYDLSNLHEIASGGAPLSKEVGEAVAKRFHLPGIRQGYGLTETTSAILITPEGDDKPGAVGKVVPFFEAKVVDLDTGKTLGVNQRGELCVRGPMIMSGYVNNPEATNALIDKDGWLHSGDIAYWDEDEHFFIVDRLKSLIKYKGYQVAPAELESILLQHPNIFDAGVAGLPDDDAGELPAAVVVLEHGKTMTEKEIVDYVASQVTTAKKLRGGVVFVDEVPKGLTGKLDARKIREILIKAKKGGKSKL
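Purified P. pyralis luciferase (10nM final) with 10uM D-luciferin and 10uM ATP (Km levels) in 50mM Tris acetate pH 7.5, 10mM Mg acetate, 0.01% Tween-20, 0.05% BSA; qHTS 6-point titration, ~60 µM downward; luminescence read.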
NPC1 promoter act: activators of NPC1 promoter | Huh7 NPC1 promoter luciferase reporter, 24 h | Potency, µM (highest dose often 9.22 µM), for inactives: top-dose activation, hits mostly activators | 2.4% of 320,000 active | AID 485313; also: % of control where 0% means no effect; nearly all actives have a fitted effect of over 60% in size
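Readout is luciferase luminescence, reflecting NPC1 promoter activation in stably transfected Huh7 cells after 24 h compound exposure at 37 °C in reduced-serum medium with 10% FBS.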
Rab9 promoter act: Rab9 promoter activation. 2.8% of 320,000 active. Huh7 Rab9 promoter-luciferase reporter, luminescence, 24 h. Potency, µM (top dose mostly 9.22 µM), for inactives: at the highest dose activation, negative = inhibition, actives largely listed as activators; also: % of control where 0% means no effect; nearly all actives have a fitted effect of over 60% in size
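Rab9 promoter-driven luciferase in stably transfected Huh7 cells; 1500 cells/well rested 2 h, exposed to compound in DMSO for 24 h at 37 °C, 5% CO2. Luminescence read 10 min after adding luciferase reagent at ambient temperature.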
Luc counter: Kinase-Glo luciferase inhibition (counter-screen); AID 1379; Q27757; 0.28% of 200,000 active; Potency, µM (series often up to 38.3 µM), without a hit: at the top dose activity change, negative = inhibition, actives largely listed as inhibitors; Kinase-Glo luciferase, ATP luminescence, 8 min; also: % is scaled to controls: 0 for no effect and ±100 for the full control effect; nearly all actives have a fitted effect of over 60% in size
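Kinase-Glo luciferase light output from ATP and luciferin was measured with 10 uM ATP, within the enzyme's linear range. Buffer: 50 mM imidazole pH 7.2, 50 mM KCl, 7 mM MgCl2, 0.01% Tween 20, 0.05% BSA; luminescence read after 8 min at ambient temperature.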
SMN2 splice up: enhancers of SMN2 splice variant expression; HEK293 SMN2-luciferase splicing reporter, luminescence, 30-36 h; Potency, µM (doses to about 46.1 µM), without a hit: at the top dose activity change, positive = activation, actives largely listed as activators; AID 1458; 2.8% of 210,000 active; also: % of control where 0% means no effect; nearly all actives have a fitted effect of over 55% in size
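HEK293 cells carry an SMN2 minigene-luciferase reporter in which exon 7 inclusion puts luciferase in frame. Cells were seeded at 2000 cells/well, attached for 10-12 hours, then exposed to compounds for 30-36 hours at 37C before ONE-Glo luminescence.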
ELG1 genotox: genotoxicity induction in ELG1-luciferase HEK293T cells; HEK293T ELG1-luciferase reporter, luminescence, 16 h; Potency, µM (titrated, usually from 46 µM), for the others: at the highest dose activity change, positive = activation, usual class: activators; 1.3% of 330,000 active; AID 504466; also: % of control where 0% means no effect; nearly all actives have a fitted effect of over 60% in size
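Screening used a luciferase reporter fused to human ELG1 in HEK293T cells. Luminescence was read on a CCD plate imager after 16 hr exposure and 30 min ONE-Glo incubation.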
Numbers without * were called inactive; ? = inconclusive; . = no result shown. Hits are enriched below; roughly 7.4% of the tested compounds scored in any of these assays. Calls follow the shape of the dose curve; as a rule, active = well fitted curve in the direction sought with a large enough effect; inconclusive = small, poorly fitted or top-dose-only effect, or another doubt; inactive = no such curve, though single readings can be large; an effect the other way counts as inactive or inconclusive. Potency is read from the fitted curve at half-maximal effect.

SMILES	FLuc counter	NPC1 promoter act	Rab9 promoter act	Luc counter	SMN2 splice up	ELG1 genotox
Cc1nn(CC(=O)Nc2ccc3c(c2)nc2n3CCN(C3CCCCC3)C2)c(=O)c2ccccc12	21µM*	9%	-2%	0%	.	1%
CN(C(=O)CCc1nnc(-c2ccc(-c3ccccc3)cc2)o1)C1CCOCC1	17µM*	21%	21%	.	.	-7%
COc1ccc(N(C)S(=O)(=O)c2cccc(C(=O)Nc3ccc4c(c3)OCCO4)c2)cc1	-9%	0%	-8%	0%	9%	-13%
Cc1nc2cc(CO)ccc2s1	12%	0%	7%	-3%	6%	-2%
COc1ccc(C2CC(=O)c3cc(-c4nc(-c5cccc([N+](=O)[O-])c5)cs4)c(=O)n(-c4ccc(C)c(C)c4)c3C2)cc1 (stereo unspecified)	-3%	.	.	.	-11%	.
CCCS(=O)(=O)Nc1cc(-c2cn3cccc(C)c3n2)ccc1C	12µM*	.	.	.	29%	.
Cc1ccc(Nc2nc(NCc3ccco3)c3ccccc3n2)cc1	21µM*	6%	0%	-1%	-76%	-16%
COc1ccc(NC(=O)Cn2c(=O)n(CCC(=O)NCCc3ccc(OC)c(OC)c3)c(=O)c3ccccc32)cc1Cl	1%	.	.	.	-2%	.
O=C(CCN1C(=O)NC2(CCCC2)C1=O)Nc1ccc(-c2nc3ccccc3s2)cc1	.	0.89µM*	0.45µM*	.	.	?
Cc1ccc(C(=O)c2ccccc2C(=O)OCC(=O)NCCc2ccc(Cl)cc2Cl)cc1	0%	-2%	-3%	0%	3%	-4%
CCOC(=O)Cn1cc(/C=N/NC(=O)c2cc3ccccc3o2)c2ccccc21	13µM*	4%	-3%	.	.	0%
COc1cc(-c2nc(-c3ccc(C)nc3OC)no2)cc(OC)c1OC	-1%	-2%	13%	-2%	9%	-1%
Cc1cccc(-n2c(O)c(C=Nc3cccc(O)c3)c3ccccc3c2=O)n1	-11%	-1%	1%	.	.	-7%
CC(C)COc1ccc(C(=O)Nc2sc3c(c2C(=O)O)CC(C)(C)OC3)cc1	21µM*	0%	-5%	0%	.	-14%
CCc1ccc(-n2nc3ccc(NC(=O)c4cc5ccccc5o4)cc3n2)cc1	0%	.	.	.	-2%	.
CN(C)CCCN(C(=O)c1sc2ccccc2c1Cl)c1nc2ccc(F)cc2s1	4.8µM*	-2%	-4%	1%	18µM*	?
Oc1csc(Cc2nc(-c3ccccc3F)cs2)n1	-18%	?	5µM*	-12%	?	-4%
N=C1C(c2nc3ccccc3s2)=C(O)CN1Cc1ccco1	?	?	?	3%	?	9.2µM*
O=C(N/N=C/c1cccs1)c1[nH]ncc1Br	21µM*	3.5µM*	4µM*	.	.	16µM*
CC(C)NC(=O)NC(=O)COc1ccc(Br)cc1Br	1.2µM*	1µM*	2µM*	1%	2.5µM*	3.3µM*
Cc1cccc(NC(=O)CN2C(=O)CCn3nc(-c4cccn4C)cc32)c1C	3%	.	.	.	.	.
CCc1ccc(NC(=O)C(=O)NCC2CCCO2)cc1 (stereo unspecified)	?	3.5µM*	1.4µM*	-3%	11µM*	17%
Cc1ccc(S(=O)(=O)N2CCOCC2)cc1C(=O)OCC(=O)c1ccc[nH]1	1%	-2%	-1%	.	.	0%
CCCCSc1nnc2n(-c3ccc(OC)cc3)c(=O)c3c4c(sc3n12)COC(C(C)C)C4 (stereo unspecified)	1%	.	.	.	3%	.
Cc1nn(C(=O)c2ccccc2F)c(C)c1S(=O)(=O)N1CCOCC1	-15%	.	.	.	.	.
SMILES	FLuc counter	NPC1 promoter act	Rab9 promoter act	Luc counter	SMN2 splice up	ELG1 genotox
Cc1ccc(-n2cc(C(=O)Oc3ccc(F)cc3)c3ccccc3c2=O)cc1	-5%	.	.	.	.	.
CCc1ccc(NC(=O)c2cc(-c3ccco3)on2)cc1	2.4µM*	3%	2%	-2%	12%	12%
Cc1cccn2c1nc(=S)n2C(=O)c1ccco1	0.67µM*	?	1.4µM*	?	?	?
O=C1C(C=NCc2ccccn2)=C(O)c2ccccc21	12µM*	2.2µM*	4µM*	-5%	5.6µM*	?
CCN(CC)C(=O)CSc1ncnc2sc(-c3ccccc3)cc12	11µM*	?	2.8µM*	1%	-10%	?
CC(=O)NCc1ccc(-c2nc3ccccc3s2)cc1	3µM*	2.2µM*	0.63µM*	-10%	14µM*	?
COc1ccc(-n2cc(CNCCN3CCOC3=O)c(-c3ccccc3Cl)n2)cc1	17µM*	-3%	1%	.	.	0%
CCN(c1cccc(C)c1)S(=O)(=O)c1ccc2[nH]cc(C(=O)NCCCOC)c(=O)c2c1	-14%	.	.	.	.	.
COc1ccc(-c2cc3ccc(OCC(C)=O)cc3oc2=O)cc1OC	15µM*	4µM*	2µM*	.	.	?
N#C/C(=C/c1ccc(-c2cc(C(=O)O)cc(C(=O)O)c2)o1)c1nc2ccccc2s1	2.1µM*	-2%	-3%	-4%	13%	-3%
COc1ccc(OC)c(N(C)S(=O)(=O)c2ccc3c(c2)NC(=O)CC(=O)N3)c1	-2%	.	.	.	-18%	.
CCCCC(CC)CNCC(CC)CCCC (stereo unspecified)	.	.	.	.	-5%	.
COc1ccc(-c2cc(C)no2)cc1S(=O)(=O)NCc1cccs1	4%	.	.	.	.	.
Cc1ccc(N/C=C/C(=O)c2cccs2)cc1	0.12µM*	?	0.14µM*	?	2µM*	0.16µM*
COc1cccc2cc(-c3nnc(Nc4ccccc4C)s3)c(=O)oc12	0.34µM*	.	.	.	.	.
CCOC(=O)c1cnc(SCCc2ccccc2)nc1N	3µM*	3.2µM*	1.6µM*	-5%	13µM*	?
COc1ccc(-c2c3c(=O)n(C)c(=O)n(C)c3c3c(-c4ccccc4)nc4ccccc4n23)cc1	-3%	.	.	.	-9%	.
Cc1cccc(OCc2nc3ccccc3n2C)c1	24µM*	?	?	.	.	?
Cc1occc1C(=O)N/N=C/C(Br)=C/c1ccccc1	2.7µM*	1.8µM*	0.89µM*	-16%	8.9µM*	?
Cc1cc(C)n(-c2ccc(OCC(=O)O)nn2)n1	5%	1%	1%	-1%	11%	-4%
Cc1ccc2nc(N(CCCN(C)C)C(=O)c3ccc4ncsc4c3)sc2c1	17µM*	?	4µM*	.	.	?

Compound activity: PubChem, National Center for Advancing Translational Sciences (NCATS)
